Laboratory results: publication PMC4336329 (PLoS ONE, 2015)
Screen size: about 310,000 compounds; about 14,000 (4.5%) showed an effect of 50% or more. Effects have a minus sign here. The entries come from a sample that favours strong results as a whole.

Biological target: human ether-à-go-go-related gene (hERG) potassium channel (human, UniProt Q12809)
Assay: primary screen, population patch clamp on CHO cells stably expressing hERG; higher = less effect of the substance
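Note: peak tail current of the secondary pulse compared with the same well before compound.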

Chain of human ether-à-go-go-related gene (hERG) potassium channel (Q12809 whole entry, looked up): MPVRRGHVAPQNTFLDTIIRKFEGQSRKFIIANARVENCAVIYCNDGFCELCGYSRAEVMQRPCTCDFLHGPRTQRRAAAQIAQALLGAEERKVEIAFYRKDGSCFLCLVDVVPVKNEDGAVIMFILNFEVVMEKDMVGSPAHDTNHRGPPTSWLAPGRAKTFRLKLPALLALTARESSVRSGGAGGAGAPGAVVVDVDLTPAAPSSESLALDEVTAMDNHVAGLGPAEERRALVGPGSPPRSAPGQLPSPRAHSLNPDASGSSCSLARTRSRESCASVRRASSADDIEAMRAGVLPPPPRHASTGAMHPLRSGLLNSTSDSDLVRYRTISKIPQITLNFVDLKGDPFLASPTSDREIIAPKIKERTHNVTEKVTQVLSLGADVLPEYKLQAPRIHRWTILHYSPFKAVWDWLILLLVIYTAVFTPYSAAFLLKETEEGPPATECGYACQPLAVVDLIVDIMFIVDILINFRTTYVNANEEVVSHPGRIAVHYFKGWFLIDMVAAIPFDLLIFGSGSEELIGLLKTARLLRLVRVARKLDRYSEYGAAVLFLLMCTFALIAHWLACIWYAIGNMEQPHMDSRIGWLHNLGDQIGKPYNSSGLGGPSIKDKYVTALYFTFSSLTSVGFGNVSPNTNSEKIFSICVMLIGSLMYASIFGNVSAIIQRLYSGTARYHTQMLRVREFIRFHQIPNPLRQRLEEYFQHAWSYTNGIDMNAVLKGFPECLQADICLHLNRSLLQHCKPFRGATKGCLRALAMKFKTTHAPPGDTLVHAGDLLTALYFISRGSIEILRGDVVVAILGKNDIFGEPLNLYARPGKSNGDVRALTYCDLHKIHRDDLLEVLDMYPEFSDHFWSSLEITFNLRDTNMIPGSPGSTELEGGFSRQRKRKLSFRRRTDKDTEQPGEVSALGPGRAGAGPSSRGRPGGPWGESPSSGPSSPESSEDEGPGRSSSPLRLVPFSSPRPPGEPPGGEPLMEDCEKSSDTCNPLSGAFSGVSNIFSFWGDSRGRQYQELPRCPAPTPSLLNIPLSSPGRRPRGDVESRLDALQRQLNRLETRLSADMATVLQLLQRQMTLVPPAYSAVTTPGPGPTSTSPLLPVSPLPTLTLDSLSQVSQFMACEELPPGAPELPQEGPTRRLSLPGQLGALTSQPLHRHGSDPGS

Row | SMILES | hERG current change (%, negative = inhibition) at 10uM [%]
1 | COC(=O)c1cccc(NC(=O)CCNC(=O)c2ccc([N+](=O)[O-])cc2)c1 | -48
2 | CCCCC1(C(=O)OC)NC(c2ccc(O)cc2)C2C(=O)N(c3ccccc3)C(=O)C21 (stereo not drawn) | 2.03
3 | C=CCC1Cc2c(Br)cccc2C(CC=C)N1 (stereo not drawn) | -7.3
4 | CN1C2C=C(N(CCc3c[nH]c4ccccc34)C(=O)c3ccc(Cl)cc3)CC1CC2.Cl (stereo not drawn) | -67
5 | O=[N+]([O-])c1ccc(C(O)CN2CCN(c3ccccc3)CC2)cc1 (stereo not drawn) | -50.3
6 | CC1(C)CC2(CC(c3ccccc3)Oc3cc(O)ccc32)NC(=S)N1 (stereo not drawn) | -1.82
7 | Cc1nc2cc(CO)ccc2s1 | 9.23
8 | CC(C)N(C(=O)CSc1nc(COc2ccccc2)nc2ccccc12)C(C)C | -4.66
9 | CN(C)CCCOc1cccc(Oc2ccccc2)c1.O=C(O)C(=O)O | -34.5
10 | O=C(CN1CCN(C(c2ccccc2)c2ccccc2)CC1)N1CCOCC1.O=C(O)C(=O)O | -22.3
11 | Cc1cc(C(=O)COC(=O)CN(C)S(=O)(=O)c2ccc(Cl)cc2)c(C)n1CC1CCCO1 (stereo not drawn) | -55.2
12 | COc1ccc(/C=C(\NC(=O)c2ccccc2)C(=O)NCCC(=O)O)cc1 | 26.3
13 | O=C(O)C(=O)O.O=C(c1cccc(Cl)c1)N1CCN(Cc2c[nH]c3ccccc23)CC1 | -20.4
14 | Cc1ccc(NC(=O)CSCC(=O)Nc2cc(Cl)ccc2N2CCOCC2)cc1 | -14.8
15 | Cc1ccc(C(=O)Nc2ccc3c4c(cccc24)CC3)cc1[N+](=O)[O-] | -1.54
16 | CC(=C/c1ccccc1)/C=N/NC(=O)c1ccccn1 | -30.3
17 | Cc1ccc(CN2CCC(n3nccc3NC(=O)CCOc3ccccc3)CC2)cc1C | -48.2
18 | COc1ccc(/C=C(\NC(=O)c2ccccc2)C(=O)OCC2CCCN3CCCCC23)cc1OC (stereo not drawn) | -40.7
19 | Cc1nonc1OCCNCCNc1ccc([N+](=O)[O-])c2cccnc12 | -52.2
20 | Cn1c2ccccc2c(=O)c2cc(C#Cc3ccccn3)ccc21 | -0.776
21 | O=C(NCCCn1ccnc1)/C(=C/c1cccnc1)NC(=O)c1ccco1 | 4.25
22 | Cc1ccc2[nH]c(=O)c(CN(CCO)C(=O)NCc3ccccc3)cc2c1 | 7.55
23 | COC(=O)CCC(=O)N1CCCC(CNS(=O)(=O)c2ccc(OC)cc2)C1 (stereo not drawn) | 39.4
24 | CNC(=O)NC(=O)COC(=O)c1cccc(S(=O)(=O)N2CC3(C)CC2CC(C)(C)C3)c1 (stereo not drawn) | -14.4
25 | CCSc1ccccc1C(=O)NCCCn1ccnc1 | 10.2

Row | SMILES | hERG current change (%, negative = inhibition) at 10uM [%]
26 | O=C(NC1CCN(Cc2ccccc2)CC1)c1ccc(Oc2cc(Cl)cc(Cl)c2)o1 | -6.95
27 | CCOC(=O)C(NCc1ccc2c(c1)OCO2)(NC(=O)CC)C(F)(F)F (stereo not drawn) | 14.3
28 | COC(=O)c1ccc(C(=O)OC)c(NC(=O)C2CCCO2)c1 (stereo not drawn) | 10.5
29 | CCn1ccnc1CN1CCCC(C(=O)c2ccc3cc(OC)ccc3c2)C1 (stereo not drawn) | -70.6
30 | Cc1ccc(Cc2nnc(SCC(=O)Nc3ccc(C)cc3C)[nH]c2=O)cc1 | 5.33
31 | O=C(NCC(=O)N1CCN(S(=O)(=O)c2ccccc2F)CC1)c1ccc2ccccc2c1 | -12.2
32 | COc1ccc(C(CC(=O)N2CCOCC2)c2c(OC)cc(OC)c3ccc(=O)oc23)cc1 (stereo not drawn) | -3.96
33 | COc1ccccc1NC(=O)CN(Cc1ccco1)C(=O)c1cncc(Br)c1 | -22.4
34 | CC(C)Cn1c(N)c(C(=O)COC(=O)[C@@H]2CCCN2C(=O)c2cccs2)c(=O)n(C)c1=O | -8.74
35 | CCOC(=O)N1CCN(CC(=O)Nc2ccc(F)cc2F)CC1 | -28.6
36 | COc1ccc(/C=C/C(=O)c2ccc(Cl)s2)cc1O | 1.69
37 | O=c1c2ccccc2nc(-c2ccoc2)n1CCc1ccccc1 | -3.87
38 | CCNc1nc(NCC)nc(Oc2ccc(C(=O)OC)cc2)n1 | -5.78
39 | Cc1ccc2c(C(=O)CN3CCC(C(N)=O)CC3)c(C)[nH]c2c1 | 5.21
40 | Cc1ccc(/C=C2/Sc3ccc(C(=O)N4CCC5(CC4)OCCO5)cc3NC2=O)cc1 | 16.1
41 | O=[N+]([O-])c1ccc(C[n+]2cc(-c3ccc(Cl)c(Cl)c3)n3c2CCCCC3)cc1.[Br-] | -15.7
42 | Cc1ccc(N(CC(=O)NC2CCCCC2)C(=O)c2ccc(C)s2)cc1 | -11.2
43 | CC(=O)c1c(C)n(Cc2ccccc2)c2ccc(O)cc12 | 12.8
44 | CCN(Cc1ccccc1)C(=O)c1cccnc1 | 2.64
45 | COc1cc(O)c(NC(C)=O)c2nonc12 | 11.2
46 | Cc1cc(C)n2nc(SCC(=O)N/N=C/c3ccccn3)nc2n1 | 3.74
47 | CCCN(C(=O)CSc1nnc(-c2ccoc2C)n1N)C1CCS(=O)(=O)C1 (stereo not drawn) | 5.3
48 | O=C(COc1ccccc1)Nc1c(C(=O)N2CCC(N3CCCCC3)CC2)oc2ccccc12 | -69
49 | COc1ccc(C=NCCC2(O)CC(C)N(C)CC2C)cc1 (stereo not drawn) | 8.31
50 | O=C(CCCN1C(=O)c2ccccc2C1=O)Nc1cccnc1 | -2.46

Row | SMILES | hERG current change (%, negative = inhibition) at 10uM [%]
51 | COCc1cc(CN2CCN(Cc3ccsc3)C(CCO)C2)ccc1OC (stereo not drawn) | -82.9
52 | COc1ccc(CCNC(=O)C2CC3Cn4c(nc5cc(Cl)c(Cl)cc54)C3N2C)cc1 (stereo not drawn) | -23.5
53 | CCOc1ccc(S(=O)(=O)NCC(c2ccc3c(c2)OCO3)N2CCN(C)CC2)cc1 (stereo not drawn) | -59.2
54 | CCCc1cc(=O)[nH]c(SCC(=O)N(CC)C2CCS(=O)(=O)C2)n1 (stereo not drawn) | 13.2
55 | Cc1ccc(CS(=O)(=O)Cc2ccc(C(=O)NCCCN3CC(C)CC(C)C3)o2)cc1 (stereo not drawn) | -60.2
56 | O=S(=O)(NC1CCCCC1N1CCN(c2ccc(F)cc2)CC1)c1ccccc1 (stereo not drawn) | -7.05
57 | COc1ccc(N2CCN(CC(=O)NCc3ccccc3)CC2)cc1 | 0.922
58 | CCc1cccc(CC)c1NC(=O)COc1ccccc1C(=O)c1cc(C#N)c(=O)n(C2CCCCC2)c1 | 14.4
59 | CCCCn1c(C)c(C(=O)OCC)c2c(CN3CCCC3)c(O)ccc21 | -72
60 | CCOC(=O)c1ccccc1NC(=O)c1c(F)c(F)c(F)c(F)c1F | 10.2
61 | Cc1c(C(=O)OC(C)C)sc(NC(=O)c2cccnc2)c1C#N | 18.3
62 | O=C(CC1(O)C(=O)Nc2ccccc21)c1ccc(-n2cccc2)cc1 (stereo not drawn) | 2.85
63 | COc1ccc(-c2nn(-c3ccccc3)cc2C2CC(c3cccs3)=NN2C(=O)CCCC(=O)O)cc1 (stereo not drawn) | 17.9
64 | O=C(COC(=O)C1CC(=O)N(Cc2ccccc2)C1)Nc1ccc(Cl)cc1F (stereo not drawn) | 48
65 | Cc1cccc(-n2nc(C(=O)c3ccco3)cc(-c3nc4ccccc4[nH]3)c2=N)c1 | -65.7
66 | CCN1C=C(Cc2cccs2)C2=C(C1)C(c1cccs1)C(C#N)=C(N)O2 (stereo not drawn) | -16.8
67 | Cc1ccc2sc(N3CCN(C(=O)c4ccc([N+](=O)[O-])o4)CC3)nc2c1C | 3.89
68 | CCCCN(CC)c1nc(N)c(C#N)c(CC#N)c1C#N | -24.9
69 | Cc1cc(C)n(-c2nc3c(c(=O)[nH]c(=O)n3C)n2CC(O)COc2ccccc2C)n1 (stereo not drawn) | -31.9
70 | C/C(=N\NC(=O)CCc1ccccc1)c1ccc(Br)cc1 | 11
71 | O=C(C1=NN[C@@H]2C(=O)N(Cc3ccccc3)C(=O)[C@H]12)c1ccc([N+](=O)[O-])cc1 | -50.2
72 | Cc1cc(Br)ccc1NC(=O)CN(C)C(=O)C1CCN(C(=O)c2ccc(F)cc2)CC1 | -65.1
73 | Cn1c(-c2cccc([N+](=O)[O-])c2)cnc1NCc1cccc([N+](=O)[O-])c1.O=C(O)C(=O)O | -77.8
74 | CCN1CCN(c2nc3ccccn3c(=O)c2/C=C(\C#N)S(=O)(=O)c2ccccc2)CC1 | -42.3
75 | Cn1c(-c2ccc(F)cc2)cnc1NCc1cccc(F)c1 | -46

Row | SMILES | hERG current change (%, negative = inhibition) at 10uM [%]
76 | COc1cc(CNCCc2c[nH]c3ccccc23)ccc1OCc1ccc(F)cc1.Cl | -48.4
77 | C=CCn1cc(C(=O)NCc2ccco2)c(=O)c2cc(S(=O)(=O)N3CCCCCC3)ccc21 | -36.4
78 | CC1CCc2sc(C(=O)NC3CCN(Cc4ccccc4)CC3)cc2C1 (stereo not drawn) | -54.1
79 | CC(=O)C1=C(O)C(=O)N(c2cccc(Br)c2)C1c1ccc(Br)cc1 (stereo not drawn) | 15.8
80 | O=C(Nc1ccc(N2CCOCC2)c2nonc12)C1CCCC1 | 3.34
81 | COc1cc(/C=C/c2cc[n+](C)cc2)ccc1OCC(=O)Nc1ccc(Cl)c(Cl)c1.[I-] | -5.84
82 | O=C(Nc1ccnn1C1CCN(Cc2ccc(CO)o2)CC1)c1ccccc1Cl | -0.636
83 | CCOc1ccccc1CNC(=O)C1CCCN(c2nnc(C)c3c(C)n(-c4ccccc4)nc23)C1 (stereo not drawn) | 4.08
84 | Cc1ccc(C)c(NC(=O)CN2C(=O)COc3ccc(S(=O)(=O)N4CCCC4)cc32)c1 | -0.517
85 | O=C(Nc1ccc(F)cc1)c1cc2ccccc2o1 | 20
86 | CC(C)Nc1nc(NC(C)C)nc(OCCOC(=O)Nc2ccccc2)n1 | -24.5
87 | Cc1cccn2c(=O)c(/C=C(\C#N)C(=O)NCc3ccco3)c(N3CCC(C(N)=O)CC3)nc12 | -43
88 | CCn1cnc2cc(NCc3ccc(OC)cc3)ccc21 | -39.4
89 | CCn1nnnc1NCc1ccc(N2CCCC2)cc1 | 3.6
90 | COc1cccc(Nc2cc(N3CCOCC3)c3nonc3c2[N+](=O)[O-])c1 | -8.87
91 | O=C(Nc1ccnn1C1CCN(C/C=C/c2ccc(F)cc2)CC1)C1CCCC1 | -76.2
92 | Cc1ccc(C(=O)c2c3ccc(C(F)(F)F)cc3[n+]([O-])n2CCC(N)=O)cc1 | -66.2
93 | CCOC(=O)C1(CCOc2ccccc2)CCN(C(=O)c2cncs2)CC1 | -70.7
94 | CC1CCC(N2CCN(c3ccc([N+](=O)[O-])cc3)CC2)CC1 (stereo not drawn) | -74.8
95 | O=C(NCC(=O)N1CCN(Cc2ccccc2)CC1)c1ccc(Cl)cc1 | -27.9
96 | CN(C)S(=O)(=O)c1cccc(COC(=O)CCNC(=O)c2ccc([N+](=O)[O-])cc2)c1 | -55.2
97 | C[N+]1(C)C2CCC1CC(OC(=O)c1ccco1)C2.[Br-] (stereo not drawn) | 7.81
98 | Cl.NS(=O)(=O)c1cccc(N2CCNCC2)c1 | 11.7
99 | Cc1cccc(C)c1OCCCCN1CCCCC1.O=C(O)C(=O)O | -11.8
